Records with an inconclusive call do not appear. Calls of active or inactive are those of the source. Unless noted, the call rests on the fitted dose curve; in most records, active means well fitted curve in the direction sought with a large enough effect in the repeat runs; inconclusive means weak or mixed curves; inactive means no such curve, though single readings can be large; an effect the other way counts as inactive or inconclusive.
Legend:
[1] = molecular target: Estrogen receptor beta (Homo sapiens) (UniProt Q92731); test: qHTS assay to identify small molecule agonists of the estrogen receptor beta (ER-beta) signaling pathway (AID 1259377; active means well fitted activation curve with a large enough effect in the signal ratio in the repeat runs, not every such curve was filed as active; the % refers to the signal ratio)
Summary of the method: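 qHTS in ER-beta-UAS-bla HEK293T cells: 6 hr settling, then 16 hr compound at 37C, then LiveBLAzer substrate 2 h at RT before fluorescence reading.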

[2] = molecular target: Estrogen receptor beta (Homo sapiens) (UniProt Q92731); test: qHTS assay to identify small molecule antagonists of the estrogen receptor beta (ER-beta) signaling pathway (AID 1259378; active means well fitted inhibition curve with a large enough effect in the signal ratio in the repeat runs, not every such curve was filed as active; the % refers to the signal ratio)
Summary of the method: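 ER-beta-UAS-bla HEK293T cells in 2% charcoal-stripped FBS medium treated with compound plus 1nM final 17-beta-estradiol for 16 hr at 37C. Beta-lactamase reporter read by FRET substrate fluorescence after 2 hours at room temperature.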

[3] = qHTS assay to identify small molecule agonists of the androgen receptor (AR) signaling pathway in the presence of an antagonist - cell viability counter screen (AID 1259379);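 further: MDA-kb2 human breast cancer cells carrying an MMTV luciferase reporter; series mostly up to about 92 µM; nearly all actives have a fitted effect of over 25% in size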
Summary of the method: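 In MDA-kb2 cells (human breast carcinoma, MMTV-luciferase), compounds at 15 concentrations plus 3.0uM nilutamide; 16 hr, 37C, 0% CO2; CellTiter-Fluor fluorescence read for viability.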

[4] = qHTS assay to identify small molecule agonists of the estrogen receptor beta (ER-beta) signaling pathway - cell viability counter screen (AID 1259380); further: nearly all actives have a fitted effect of over 30% in size
Summary of the method: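 Viability of ER-beta-UAS-bla HEK293T cells was determined by CellTiter-Glo luminescence following 16 hr treatment with test compounds at 37C.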

[5] = qHTS assay to identify small molecule antagonists of the estrogen receptor beta (ER-beta) signaling pathway - cell viability counter screen (AID 1259382); further: series mostly up to about 92 µM; nearly all actives have a fitted effect of over 55% in size
Summary of the method: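 Tox21 10K library tested in qHTS format on ER-beta-bla HEK293T cells stimulated with 1nM E2; 16 hr treatment at 37C. Same-well CellTiter-Glo luminescence served as the cell viability measure.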

[6] = qHTS assay to identify small molecule agonists or antagonists of the thyroid stimulating hormone receptor (TSHR) signaling pathway - wild type cell line counter screen (AID 1259384; calls by dose curve)
Summary of the method: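 Wild-type Hek293 cells, 800/well, 18 h at 37C, then compound with Ro20-1724 for 30 min RT. cAMP by HTRF (cAMP-d2/anti-cAMP cryptate), 1 h RT, fluorescence read. 15 concentrations, triplicates.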

[7] = molecular target: Thyrotropin receptor (Homo sapiens) (UniProt P16473); test: qHTS assay to identify small molecule antagonists of the thyroid stimulating hormone receptor (TSHR) signaling pathway (AID 1259385; calls by dose curve; further: nearly all actives have a fitted effect of over 20% in size)
Summary of the method: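 TSHR-HEK293 cells (800/well) plated 18 h, then compounds with Ro20-1724 and TSH at 1.5 ng/mL final, 30 min at room temperature. cAMP quantified by HTRF (cAMP-d2/anti-cAMP-cryptate, 1 h); 15 concentrations in triplicate.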

[8] = qHTS assay to identify small molecule agonists of the estrogen receptor alpha (ER-alpha) signaling pathway in the presence of an antagonist - cell viability counter screen (AID 1259386);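 further: series mostly up to about 92 µM; cells exposed to compounds for 22 h at 37 °C before the viability read; nearly all actives have a fitted effect of over 30% in size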
Summary of the method: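 Fluorescent CellTiter-Fluor viability signal from VM7Luc4E2 cells, with the reagent added during the final hour of a 22hr compound exposure at 37C in the presence of 10.0nM ICI-182,780.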

[9] = molecular target: Progesterone receptor (Homo sapiens) (UniProt P06401); test: qHTS assay to identify small molecule agonists of the progesterone receptor (PR) signaling pathway (AID 1346784; calls by dose curve; further: nearly all actives have a fitted effect of over 30% in size)
Summary of the method: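 Fluorescence from LiveBLAzer B/G FRET substrate cleavage (2 hr, RT) reported PR activation in PR-UAS-bla HEK 293T cells treated 16 hr at 37C/5% CO2 with compounds; medium contained 2% charcoal-stripped FBS.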

[10] = molecular target: Progesterone receptor (Homo sapiens) (UniProt P06401); test: qHTS assay to identify small molecule antagonists of the progesterone receptor (PR) signaling pathway (AID 1346795; active means well fitted inhibition curve with a large enough effect in the signal ratio in the repeat runs, not every such curve was filed as active; the % refers to the signal ratio)
Summary of the method: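 Fluorescence intensity measured 2 hr after adding beta-lactamase FRET substrate to PR-UAS-bla HEK293T cells that had been co-treated 16 hr with compound and 1 nM R5020 (final concentration) in 2% charcoal-stripped FBS.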

[11] = qHTS assay to identify small molecule antagonists of the progesterone receptor (PR) signaling pathway - cell viability counter screen (AID 1346798); further: series mostly up to about 92 µM; nearly all actives have a fitted effect of over 50% in size
Summary of the method: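 CellTiter-Glo luminescence; PR-UAS-bla HEK293T, 3,000 cells/well; compound + R5020, 16 hr, 37C/5% CO2; 30 min RT before read.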

[12] = qHTS assay to identify small molecule antagonists of the TGF-beta/Smad signaling pathway - cell viability counter screen (AID 1346824); further: nearly all actives have a fitted effect of over 50% in size
Summary of the method: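 SBE-bla HEK 293T cells, incubated overnight, then compound plus 0.25 ng/mL TGF-beta1 (stock added) for 5 hr at 37 C. Viability was read in the same wells by CellTiter-Glo luminescence after 30 min at room temperature.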

[13] = qHTS assay to identify small molecule agonists of the TGF-beta/Smad signaling pathway - cell viability counter screen (AID 1346829); further: top concentration of the series differs between compounds; nearly all actives have a fitted effect of over 45% in size
Summary of the method: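 Compound-treated SBE-bla HEK 293T cells (5 hr, 37 C) were assessed for viability with CellTiter-Glo in parallel with the reporter read.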

[14] = qHTS assay to identify small molecule agonists of the TGF-beta/Smad signaling pathway (AID 1346859; active means well fitted activation curve with a large enough effect in the signal ratio in the repeat runs, not every such curve was filed as active; the % refers to the signal ratio; further: series mostly up to about 77 µM)
Summary of the method: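 After overnight seeding, SBE-bla HEK 293T cells are dosed with compounds in DMSO and kept 5 hr at 37 C, 5% CO2. LiveBLAzer-type FRET substrate is then applied for 2 hr at room temperature.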

[15] = molecular target: Thyrotropin-releasing hormone receptor (Homo sapiens) (UniProt P34981); test: qHTS assay to identify small molecule antagonists of the thyrotropin-releasing hormone receptor (TRHR) signaling pathway (AID 1346877; active means well fitted inhibition curve with a large enough effect in the repeat runs, not every such curve was filed as active; further: series mostly up to about 51 µM)
Summary of the method: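 In this cell-based calcium flux format, HEK293 cells expressing TRHR received test compound for 5 min before the agonist TRH (1 nM final). Dye loading lasted 2 h at 37 °C.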

[16] = molecular target: Thyrotropin-releasing hormone receptor (Homo sapiens) (UniProt P34981); test: qHTS assay to identify small molecule agonists of the thyrotropin-releasing hormone receptor (TRHR) signaling pathway (AID 1346891; calls by dose curve; further: series mostly up to about 58 µM)
Summary of the method: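 Compounds were tested as agonists at 15 concentrations, in triplicate, on TRHR-Hek293 cells; calcium-sensitive dye fluorescence was recorded for 3 min following addition.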

[17] = qHTS assay to identify small molecule agonists of the progesterone receptor (PR) signaling pathway - cell viability counter screen (AID 1346799; calls by dose curve; further: nearly all actives have a fitted effect of over 45% in size)
Summary of the method: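 In parallel with the beta-lactamase readout, cytotoxicity toward PR-UAS-bla HEK293T cells was measured by CellTiter-Glo luminescence following 16 hr compound incubation in 2% charcoal-stripped FBS medium.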

[18] = qHTS assay to identify small molecule antagonists of the sonic hedgehog signaling (Shh) pathway (AID 1259369; calls by dose curve; further: nearly all actives have a fitted effect of over 45% in size)
Summary of the method: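 Screening used 3T3Gli1-Luc cells at 2,000 per well, compounds delivered in DMSO, and conditioned medium as agonist stimulus; plates incubated 24hr at 37 C and 5% CO2 before a 30min luciferase step.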

[19] = molecular target: Estrogen receptor (Homo sapiens) (UniProt P03372); test: qHTS assay to identify small molecule agonists of the estrogen receptor alpha (ER-alpha) signaling pathway in the presence of an antagonist (AID 1259383; calls by dose curve; further: top concentration of the series differs between compounds; nearly all actives have a fitted effect of over 15% in size)
Summary of the method: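 In VM7Luc4E2 cells, 4,000 per well, compounds at 15 concentrations were co-incubated 22hr at 37C with 10.0nM final ICI-182,780. Luminescence from the stably transfected 4×ERE-luciferase reporter was recorded 30min after ONE-Glo addition.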

[20] = molecular target: Androgen receptor (Homo sapiens) (UniProt P10275); test: qHTS assay to identify small molecule agonists of the androgen receptor (AR) signaling pathway in the presence of an antagonist (AID 1259381; calls by dose curve; further: nearly all actives have a fitted effect of over 15% in size)
Summary of the method: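 Here, 15-concentration compound series were pin-transferred onto MDA-kb2 MMTV-luciferase cells already dosed with nilutamide (3.0uM final). After 16hr at 37C, ONE-Glo was added and luminescence read 30min later at room temperature.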

Measured: Potency

Chain of Thyrotropin-releasing hormone receptor (Homo sapiens) (P34981 whole entry, looked up): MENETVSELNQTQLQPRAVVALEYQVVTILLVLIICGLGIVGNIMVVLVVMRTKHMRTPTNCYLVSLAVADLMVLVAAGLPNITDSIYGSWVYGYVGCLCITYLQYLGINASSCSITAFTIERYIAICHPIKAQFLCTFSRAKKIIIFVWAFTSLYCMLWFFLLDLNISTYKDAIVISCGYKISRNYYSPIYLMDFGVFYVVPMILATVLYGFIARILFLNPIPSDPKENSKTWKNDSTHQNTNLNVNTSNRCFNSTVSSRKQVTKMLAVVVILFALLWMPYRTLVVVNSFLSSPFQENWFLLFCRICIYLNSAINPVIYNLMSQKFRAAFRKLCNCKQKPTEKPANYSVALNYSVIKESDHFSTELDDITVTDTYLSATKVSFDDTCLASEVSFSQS
Chain of Progesterone receptor (Homo sapiens) (P06401 whole entry, looked up): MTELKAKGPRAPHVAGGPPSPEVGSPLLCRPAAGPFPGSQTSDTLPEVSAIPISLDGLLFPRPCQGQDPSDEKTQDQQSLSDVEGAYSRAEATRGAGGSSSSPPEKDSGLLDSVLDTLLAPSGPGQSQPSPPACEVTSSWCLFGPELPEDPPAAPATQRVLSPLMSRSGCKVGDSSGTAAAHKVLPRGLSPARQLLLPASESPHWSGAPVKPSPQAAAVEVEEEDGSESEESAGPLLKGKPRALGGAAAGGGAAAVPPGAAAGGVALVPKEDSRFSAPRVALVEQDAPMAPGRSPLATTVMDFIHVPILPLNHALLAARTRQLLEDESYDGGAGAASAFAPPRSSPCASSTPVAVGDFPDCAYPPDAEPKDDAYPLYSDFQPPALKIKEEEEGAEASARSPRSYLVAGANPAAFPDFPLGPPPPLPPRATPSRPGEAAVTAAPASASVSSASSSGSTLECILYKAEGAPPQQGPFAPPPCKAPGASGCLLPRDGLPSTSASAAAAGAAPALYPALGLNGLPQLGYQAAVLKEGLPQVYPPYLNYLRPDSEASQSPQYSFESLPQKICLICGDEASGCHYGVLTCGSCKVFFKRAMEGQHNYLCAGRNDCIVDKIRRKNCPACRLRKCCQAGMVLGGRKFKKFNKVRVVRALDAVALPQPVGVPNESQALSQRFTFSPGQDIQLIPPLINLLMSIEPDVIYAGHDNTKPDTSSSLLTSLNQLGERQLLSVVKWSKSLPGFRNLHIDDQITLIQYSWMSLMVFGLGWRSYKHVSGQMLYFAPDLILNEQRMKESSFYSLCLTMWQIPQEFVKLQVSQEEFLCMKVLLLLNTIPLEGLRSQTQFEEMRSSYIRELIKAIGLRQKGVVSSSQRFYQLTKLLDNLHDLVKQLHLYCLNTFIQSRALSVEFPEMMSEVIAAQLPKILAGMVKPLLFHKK
Chain of Estrogen receptor beta (Homo sapiens) (Q92731 whole entry, looked up): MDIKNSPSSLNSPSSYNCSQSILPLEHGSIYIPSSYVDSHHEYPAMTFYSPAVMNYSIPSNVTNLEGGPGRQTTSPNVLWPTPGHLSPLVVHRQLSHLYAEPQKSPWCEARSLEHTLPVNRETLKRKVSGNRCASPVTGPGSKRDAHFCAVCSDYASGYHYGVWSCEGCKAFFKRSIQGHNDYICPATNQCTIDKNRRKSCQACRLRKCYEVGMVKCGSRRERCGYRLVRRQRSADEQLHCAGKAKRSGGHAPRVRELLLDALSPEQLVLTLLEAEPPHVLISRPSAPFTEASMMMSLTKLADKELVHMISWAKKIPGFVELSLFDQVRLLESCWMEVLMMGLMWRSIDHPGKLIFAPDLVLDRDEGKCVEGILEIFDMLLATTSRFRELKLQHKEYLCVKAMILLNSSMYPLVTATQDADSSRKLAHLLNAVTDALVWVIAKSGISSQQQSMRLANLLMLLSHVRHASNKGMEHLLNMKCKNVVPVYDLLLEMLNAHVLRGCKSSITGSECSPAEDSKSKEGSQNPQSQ
Chain of Estrogen receptor (Homo sapiens) (P03372 whole entry, looked up): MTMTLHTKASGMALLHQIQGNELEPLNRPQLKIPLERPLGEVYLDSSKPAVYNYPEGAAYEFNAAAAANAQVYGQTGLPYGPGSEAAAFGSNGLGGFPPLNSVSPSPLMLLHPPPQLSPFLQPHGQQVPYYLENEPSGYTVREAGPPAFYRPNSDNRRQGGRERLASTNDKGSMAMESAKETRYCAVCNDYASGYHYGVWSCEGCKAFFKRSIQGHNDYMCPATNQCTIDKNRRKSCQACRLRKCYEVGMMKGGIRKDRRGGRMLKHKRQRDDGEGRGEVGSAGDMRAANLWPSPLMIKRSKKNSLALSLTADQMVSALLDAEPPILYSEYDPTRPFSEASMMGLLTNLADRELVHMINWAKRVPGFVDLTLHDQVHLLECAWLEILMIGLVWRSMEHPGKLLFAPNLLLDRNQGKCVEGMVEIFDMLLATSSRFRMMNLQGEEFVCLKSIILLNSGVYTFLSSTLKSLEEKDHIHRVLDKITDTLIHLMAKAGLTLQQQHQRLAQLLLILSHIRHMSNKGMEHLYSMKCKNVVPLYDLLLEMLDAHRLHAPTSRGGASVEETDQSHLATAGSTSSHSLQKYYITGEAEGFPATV
Chain of Thyrotropin receptor (Homo sapiens) (P16473 whole entry, looked up): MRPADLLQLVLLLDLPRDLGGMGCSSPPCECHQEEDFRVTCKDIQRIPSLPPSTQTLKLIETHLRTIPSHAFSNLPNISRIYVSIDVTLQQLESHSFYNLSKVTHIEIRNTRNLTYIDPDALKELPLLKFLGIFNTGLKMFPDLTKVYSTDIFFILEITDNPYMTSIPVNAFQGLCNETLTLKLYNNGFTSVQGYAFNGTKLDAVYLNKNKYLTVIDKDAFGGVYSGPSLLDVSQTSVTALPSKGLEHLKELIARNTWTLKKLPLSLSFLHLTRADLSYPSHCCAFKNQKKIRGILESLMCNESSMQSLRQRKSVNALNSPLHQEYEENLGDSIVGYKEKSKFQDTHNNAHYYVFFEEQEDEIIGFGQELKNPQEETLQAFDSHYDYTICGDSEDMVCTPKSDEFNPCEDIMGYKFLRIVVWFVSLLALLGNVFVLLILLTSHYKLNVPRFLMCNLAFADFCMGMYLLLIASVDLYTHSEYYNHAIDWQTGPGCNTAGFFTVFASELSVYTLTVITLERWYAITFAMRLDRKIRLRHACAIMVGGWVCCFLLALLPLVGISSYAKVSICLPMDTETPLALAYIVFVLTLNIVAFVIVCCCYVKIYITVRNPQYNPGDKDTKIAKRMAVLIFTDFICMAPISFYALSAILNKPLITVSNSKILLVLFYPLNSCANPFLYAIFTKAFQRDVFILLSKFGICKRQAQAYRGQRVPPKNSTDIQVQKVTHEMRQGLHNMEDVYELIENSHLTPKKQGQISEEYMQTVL
Chain of Androgen receptor (Homo sapiens) (P10275 whole entry, looked up): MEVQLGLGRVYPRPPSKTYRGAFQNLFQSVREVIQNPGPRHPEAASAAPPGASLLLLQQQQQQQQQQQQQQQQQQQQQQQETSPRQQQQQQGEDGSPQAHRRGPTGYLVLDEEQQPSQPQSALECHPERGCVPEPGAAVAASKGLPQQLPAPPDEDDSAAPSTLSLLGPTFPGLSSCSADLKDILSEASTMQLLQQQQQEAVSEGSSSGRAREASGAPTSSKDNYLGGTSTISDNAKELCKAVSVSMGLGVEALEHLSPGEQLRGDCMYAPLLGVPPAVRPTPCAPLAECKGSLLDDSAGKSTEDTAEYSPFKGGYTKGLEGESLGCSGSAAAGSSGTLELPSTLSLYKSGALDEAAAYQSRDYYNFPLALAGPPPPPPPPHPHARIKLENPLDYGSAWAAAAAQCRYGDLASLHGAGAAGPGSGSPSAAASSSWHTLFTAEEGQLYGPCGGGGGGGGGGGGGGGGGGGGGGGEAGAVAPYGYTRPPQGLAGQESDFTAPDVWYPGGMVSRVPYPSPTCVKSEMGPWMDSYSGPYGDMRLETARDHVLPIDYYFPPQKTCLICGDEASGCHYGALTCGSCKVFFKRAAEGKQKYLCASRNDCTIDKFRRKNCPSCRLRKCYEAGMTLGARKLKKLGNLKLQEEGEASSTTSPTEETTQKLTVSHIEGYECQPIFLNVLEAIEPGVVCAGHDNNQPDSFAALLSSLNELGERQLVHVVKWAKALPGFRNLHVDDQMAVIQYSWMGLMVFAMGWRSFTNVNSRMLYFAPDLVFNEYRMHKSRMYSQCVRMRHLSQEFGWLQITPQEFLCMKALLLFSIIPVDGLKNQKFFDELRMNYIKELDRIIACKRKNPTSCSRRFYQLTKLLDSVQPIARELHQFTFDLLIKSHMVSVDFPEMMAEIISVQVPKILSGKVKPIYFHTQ

COc1nc(N)nc2c1ncn2[C@@H]1O[C@H](CO)[C@@H](O)[C@@H]1O
not listed: [17] | [18] | [19] | [20]
inactive: all other assays above

C[C@H]1C[C@@H](O)CC(C)(C)C1
not listed: [13] | [17] | [18] | [19] | [20]
inactive: all other assays above

CC(C)CNCC(C)C
not listed: [13] | [18] | [19] | [20]
inactive: all other assays above

CCOC(=O)CC(C)=O
not listed: [1] | [2] | [4] | [11] | [15] | [16] | [19] | [20]
inactive: all other assays above

CC(C)CCCC(C)N (configuration not stated)
not listed: [13] | [18] | [20]
inactive: all other assays above

CN(C)CCCNCCCN(C)C
not listed: [1] | [2] | [4] | [12] | [20]
inactive: all other assays above

CN(C)CCCSc1ccccc1NC(=O)/C=C/c1ccccc1
not listed: [1] | [2] | [4] | [17] | [20]
inactive: all other assays above

COc1ccc(CCN(C)CCCC(C#N)(c2cc(OC)c(OC)c(OC)c2)C(C)C)cc1OC (configuration not stated)
not listed: [7] | [8] | [13] | [18] | [19] | [20]
inactive: all other assays above

CN1CC(=O)NC1=N
not listed: [11] | [17] | [18] | [19]
inactive: all other assays above

Nc1c2c(nc3ccccc13)CCCC2O (configuration not stated)
not listed: [13] | [18] | [20]
inactive: all other assays above

CC1(C)CO[C@@H](CC(=O)O)CN1
not listed: [17] | [18] | [20]
inactive: all other assays above

COC(=O)CCSCCC(=O)OC
not listed: [1] | [18] | [19] | [20]
inactive: all other assays above

CC1(C)C(O)C(C)(C)C1O (configuration not stated)
not listed: [1] | [2] | [9] | [10] | [15] | [16] | [17] | [18]
inactive: all other assays above

O=C1OC(=O)C2CCCCC12 (configuration not stated)
not listed: [1] | [2] | [6] | [7] | [15] | [16] | [18] | [20]
inactive: all other assays above

O=c1cc(CO)occ1O
not listed: [2] | [18] | [20]
inactive: all other assays above
